# Compound activity: PubChem BioAssay, National Center for Advancing Translational Sciences (NCATS)
# Rows were chosen to be rich in hits. Some 3.8% of all compounds tested hit in one or more screens of this group.
# HT1080-NT tox – qHTS for induction of synthetic lethality in tumor cells producing 2HG: qHTS for the HT-1080-NT fibrosarcoma cell line | HT-1080-NT fibrosarcoma viability, CellTiter-Glo ATP luminescence, 48 h | AID 686970, 2013 | 360,000 compounds, 1.6% hits | Potency, µM (highest dose often 46.1 µM), without a hit: top-dose activity, negative = less viability, hits mostly cytotoxic;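 further: NT is the 2HG producing partner of a matched IDH1 knockdown line; 0% = DMSO-treated cells and -100% = media-only wells without cells; nearly all actives have a fitted effect of over 55% in size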
#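 HT-1080-NT; 750 cells/well; 5% FBS RPMI; 48 h compound, 37 degrees C; CellTiter-Glo luminescence; curve fitting and curve-class assignment.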
# HT1080 IDH1KD tx – qHTS for induction of synthetic lethality in tumor cells producing 2HG: qHTS for the HT-1080-IDH1KD cell line. HT-1080 IDH1 knockdown viability, ATP luminescence, 48 h. Potency, µM (highest dose often 46.1 µM), inactives show top-dose activity, negative = toxicity, hits mostly cytotoxic. 360,000 compounds, 2% hits. AID 686971, 2013;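 further: 0% = DMSO wells and -100% = cell-free medium wells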
#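 Knockdown cells (IDH1KD HT-1080) received compounds 2 h after plating at 750 cells/well and were kept 48 h at 37 °C in 5% FBS RPMI. A CellTiter-Glo luminescence read gave % activity for curve fitting.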
# TGFb inhibitor – qHTS for Inhibitors of TGF-b. 410,000 compounds, 1.2% hits. AID 588855, 2011. Potency, µM (series often up to 46.1 µM), for inactives: at the highest dose activity, negative = inhibition, hits mostly inhibitors. HepG2 CAGA-GFP TGF-b/SMAD3 reporter, GFP fluorescence, 18 h; TGF-beta stimulated, 500 pg/mL final; further: on the % scale 0 is the no-effect control and ±100 the full control effect; nearly all actives have a fitted effect of over 65% in size
#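 GFP signal (ex488/em500-530) from TGF-beta-stimulated HEPG2 CAGA-GFP cells, 500 pg/mL final, 18 h at 37 degrees C in DMEM plus 1% FBS, normalized to unstimulated and DMSO-stimulated controls.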
# ATXN2 expr inh – Primary qHTS for Inhibitors of ATXN expression; HEK-293 ATXN2-luciferase reporter, luminescence, 24 h; Potency, µM (highest dose often 57 µM), for inactives: top-dose activity change, negative = inhibition, hits mostly inhibitors; 360,000 compounds, 0.72% hits; further: on the % scale 0 is the no-effect control and ±100 the full control effect; nearly all actives have a fitted effect of over 55% in size
#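 qHTS (up to 57 uM final) was run with 24 h compound exposure of reporter cells at 37 °C. Each well was multiplexed: SteadyGlo luminescence measured ATXN2-luciferase expression after a fluorogenic Gly-Phe-AFC viability readout (25 uM final).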
# S2 tox – Viability Counterscreen for Primary qHTS for Inhibitors of ATXN expression. S2 cells (HEK-293 line with an ATXN2-luciferase reporter) viability, CellTiter-Fluor protease fluorescence, 24 h. Potency, µM (titrated, usually from 56.7 µM), usual class: cytotoxic. 400,000 compounds, 0.49% hits. AID 651635, 2014; further: nearly all actives have a fitted effect of over 40% in size
# HepG2 viability – qHTS for Inhibitors of TGF-b: Cytotox Counterscreen | Potency, µM (series often up to 46.1 µM), for inactives: top-dose activity change, negative = cytotoxicity, usual class: cytotoxic | 410,000 compounds, 0.76% hits | AID 588856, 2011 | HepG2 CAGA-GFP viability, ATP luminescence, 18 h
#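 CellTiter-Glo luminescence gave cytotoxicity after 18 hours at 37 degrees C. The cells were HepG2 CAGA-GFP in 1% FBS DMEM, stimulated with 500 pg/mL TGF-beta after compound addition. %Activity was normalised to no-cell wells (complete cell-killing) and DMSO (no toxicity), and curves were fitted and classified.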
# * = called active by the depositor; i = inactive; ? = inconclusive; · = not tested or not shown; [ ] = remark or other dose. The call rests on the fitted dose curve; in most records, active means well fitted curve in the direction sought with a large enough effect; inconclusive means small, poorly fitted or top-dose-only effect, or another doubt; inactive means no such curve, though single readings can be large; an effect the other way counts as inactive or inconclusive. Potency means the concentration at half of the fitted maximal effect.
SMILES,HT1080-NT tox,HT1080 IDH1KD tx,TGFb inhibitor,ATXN2 expr inh,S2 tox,HepG2 viability
NNC(=O)c1ccc(S(=O)(=O)N2CCc3ccccc32)cc1,-6%,-12%,-16%,-11%,i,2%
CCCCNC(=O)[C@@H]1CC=C[C@@H]2CCN(Cc3ccc(Cl)c(Cl)c3)C(=O)[C@@H]21,19%,-9%,7.9µM*,-24%,?,-27%
COc1ccc(OC)c(S(=O)(=O)N2Cc3ccccc3CC2C(=O)Nc2ccc(C(C)=O)cc2)c1 (configuration not stated),·,·,·,·,·,-2%
NS(=O)(=O)c1ccc(CCNCc2cc(Br)ccc2OCc2ccccc2F)cc1,?,23µM*,?,-17%[11.3 µM],i,-85%
CC(NC(=O)C1CCOCC1)c1nnc2n1CCN(Cc1cc3c(cc1Cl)OCO3)CC2 (configuration not stated),·,·,·,·,i,·
O=C1CS(=O)(=O)C2(C(=O)N(Cc3cccc(F)c3)c3ccccc32)N1c1ccccc1 (configuration not stated),·,·,16%,-1%,i,-6%
O=C1NC[C@H](Cc2ccccc2)N(C[C@H]2CCCN2C[C@H](Cc2ccccc2)N2C[C@H](Cc3ccccc3)N(CCc3ccccc3)C(=O)C2=O)C1=O,?,?,?,?,18µM*,-34%
COc1ccc(NC(=O)c2nc(S(=O)(=O)Cc3cccc(C)c3)ncc2Cl)c(OC)c1,5%,?,38%,·,i,0%
NC(Cc1ccc(Cl)cc1)c1csc(Nc2ccc(C(=O)c3ccccc3)cc2)n1 (configuration not stated),?,?,11µM*,?,·,10µM*
CCCOc1ccc(CNC(=O)CN2C(=O)c3cccnc3Oc3ccc(C)cc32)cc1,·,·,0%,·,·,-19%
Cc1ccc2c(C(=O)N3CCN(c4ccccc4)CC3)cc(-c3cccnc3)nc2c1C,?,23µM*,-8%,-15%,i,-4%
CN[C@H](CC(C)C)C(=O)N[C@H]1C(=O)N[C@@H](CC(N)=O)C(=O)N[C@H]2C(=O)N[C@H]3C(=O)N[C@H](C(=O)N[C@@H](C(=O)O)c4cc(O)cc(O)c4-c4cc3ccc4O)[C@H](O)c3ccc(c(Cl)c3)Oc3cc2cc(c3O[C@@H]2O[C@H](CO)[C@@H](O)[C@H](O)[C@H]2O[C@H]2C[C@](C)(N)C(O)[C@H](C)O2)Oc2ccc(cc2Cl)[C@H]1O (some centres not stated),·,·,·,·,i,·
CC(C)n1cnc2c(NCCCCCCNC(=O)OC(C)(C)C)nc(NCCO)nc21,·,·,·,14µM*,·,·
Cc1ccccc1C(=O)Nc1cccc(-c2nnc(SCC(=O)NCc3ccco3)n2C)c1,·,·,-7%,·,·,-3%
CCOC(=O)C1Nc2ccccc2C2C(O)C(O)CC12 (configuration not stated),?,?,?,-34%,?,-31%
CC(C)CN(C(=O)COC(=O)Cc1ccc(Cl)cc1)c1c(N)n(Cc2ccccc2)c(=O)[nH]c1=O,26µM*,23µM*,?,-27%,?,-103%
CC(=O)NC1=NN(C(C)=O)C(C)(c2cccs2)S1 (configuration not stated),2.9µM*,4.6µM*,-16%,?,i,-31%
COc1cc(CNCCCCO)ccc1OCc1ccccc1F,-16%,-13%,9%,-4%,i,-24%
CC(C)CCNC(=O)C1CCN(S(=O)(=O)c2cccc3nsnc23)CC1,·,·,1%,7%,i,2%
O=C(Nc1nc2cc(Cl)ccc2s1)C1CCCN(S(=O)(=O)c2cccc3cccnc23)C1 (configuration not stated),-3%,?,?,18µM*,?,17%
O=C(Nc1ccccc1)c1cn2ccccc2n1,?,?,2%,11µM*,i,-44%
CCN(CC)CCNC(=O)c1ccc(NC(=O)c2cn(-c3ccc(F)cc3)nc2-c2cccc(OC)c2)cc1,23µM*,21µM*,?,?,28µM*,i
